# PubChem BioAssay (NCATS)
# Results filed as inconclusive are left out. Where a call stands in place of a potency, no number is given. The source made the active and inactive calls. Calls follow the shape of the dose curve; as a rule, active = well fitted cell-killing curve with a large enough effect; inconclusive = small, poorly fitted or top-dose-only effect; inactive = flat fitted curve, though single readings scatter.
# Assay: Cell Viability - LYMP2-008 (AID 980); also: nearly all actives have a fitted effect of over 60% in size
# Settings: LYMP2-008 lymphoblastoid cell viability, qHTS; series mostly up to 92.2 µM
# Source text: NIH Chemical Genomics Center [NCGC]
# NIH Molecular Libraries Screening Centers Network [MLSCN]
# National Institutes of Environmental Health Sciences [NIEHS]
# National Toxicology Program [NTP]
# We have developed a 1536-well cell-based assay for quantitative high throughput screening (qHTS) against a number of cell lines to determine in vitro cytotoxicity of small molecules. This particular assay uses a human lymphoblastoid cell line (LYMP2-008) purchased from Coriell Institute for Medical Research.
# NCGC Assay Protocol Summary:
# The CellTiter-Glo luminescent cell viability assay (Promega) is a homogeneous method to measure the number of viable cells in culture. The end point readout of this assay is based on quantitation of intracellular ATP, an indicator of metabolic activity, using the luciferase reaction. Luciferase catalyzes the oxidation of beetle Luciferin to oxyluciferin and light in the presence of ATP. The luminescent signal is proportional to amount of ATP present.
# Using the CellTiter-Glo luminescent cell viability assay, the amount of cellular ATP was measured in the lymphoblastoid cell line with complete culture medium following compound treatment for 24 hours. The assay was performed in opaque white Kalypsys 1536-well plates. In the screen, tetraoctylammonium bromide was used as positive control. Library compounds were measured for their ability to cause acute toxicity in the cell line, as reflected by a decrease in intracellular ATP levels, in a concentration-dependent manner. […] AC50 values were determined from concentration-response data modeled with the standard Hill equation.
# qHTS protocol for CellTiter Glo lymphoblastoid cellular assay
# [Step] [Parameter] [Value] [Description]
# 1. Reagent; 5 uL; 2500 lymphoblastoid cells/well
# 2. Time; 5 hr; 37 C incubation
# 4. Controls; 23 nL; Tetraoctylammonium bromide 6.4pM to 92 uM
# 5. Time; 24 hr; 37 C incubation
# 6. Reagent; 5 uL; CellTiter Glo reagent
# 7. Time; 30 min; Room Temperature
# 8. Detection; Luminescence; Viewlux plate reader
# Keywords: cell viability, cytotoxicity, lymphoblastoid cell line, luminescence, NTPHTS, NTPHTS_NCGC, NIEHS, DSSTox, MLSMR, MLSCN, NIH Roadmap, qHTS, NCGC
# Potency is read from the fitted curve at half-maximal effect.
row,SMILES,Potency
1,CC1=C(/C=C/C(C)=C/C=C/C(C)=C/C=O)C(C)(C)CCC1,39.8 µM (active)
2,CCCCCCCCC1CO1 (stereo not given),inactive
3,Oc1ccc2c(c1)OCO2,inactive
4,Cc1ccc(N)cc1[N+](=O)[O-],inactive
5,Cc1cccnc1,inactive
6,CCCCCCc1ccc(-c2ccc(C#N)cc2)cc1,inactive
7,Nc1ccc(N=Nc2ccccc2)c(N)c1,inactive
8,Oc1cc2c(cc1O)[C@H]1c3ccc(O)c(O)c3OC[C@@]1(O)C2,39.8 µM (active)
9,CC/C=C/C/C=C/C/C=C/CCCCCCCC(=O)OCC,50.1 µM (active)
10,CCCC(=O)OC(=O)CCC,inactive
11,OCC(CBr)(CBr)CBr,inactive
12,OC1CCCCC1,inactive
13,CC(=O)CC(=O)Nc1ccccc1,inactive
14,CCCCNCC,inactive
15,CC(CCC(=O)O)(c1ccc(O)cc1)c1ccc(O)cc1,inactive
16,COc1ccc([N+](=O)[O-])cc1N,inactive
17,O=C(O)/C=C/c1ccc(/C=C/C(=O)O)cc1,inactive
18,CCCCCCCCOc1ccc(C(=O)O)cc1,inactive
19,CC(/C=C/C=C(C)/C=C/C(=O)O)=C\C=C\C=C(C)\C=C\C=C(C)\C=C\C(=O)O,inactive
20,c1ccc2ncccc2c1,inactive

row,SMILES,Potency
1,Nc1ccc(N)c(Cl)c1,inactive
2,O=C(OCc1ccccc1)c1ccccc1O,inactive
3,CCCCCCCC/C=C\CCCCCCCC(=O)N(CCO)CCO,inactive
4,C=Cc1cccc(C)c1,inactive
5,CCNC(=S)NCC,inactive
6,C=CC(=O)OCCCCCCOC(=O)C=C,50.1 µM (active)
7,Oc1c(Cl)cc(Cl)c(Cl)c1Cl,inactive
8,Clc1nc2ccccc2nc1Cl,inactive
9,O=C1OC(=O)c2ccccc21,inactive
10,Cc1c2ccccc2c(C)c2c1ccc1ccccc12,inactive
11,O=C(O)c1cc(N=Nc2ccc([N+](=O)[O-])cc2)ccc1O,inactive
12,Cc1cc(=O)oc2cc(O)cc(O)c12,inactive
13,c1ccc2c(c1)ccc1ccccc12,inactive
14,CC(=O)OCc1ccc2c(c1)OCO2,inactive
15,O=[N+]([O-])c1cc(N(CCO)CCO)ccc1NCCO,inactive
16,Brc1cc(Oc2cc(Br)c(Br)c(Br)c2Br)c(Br)c(Br)c1Br,inactive
17,COc1ccc(C)cc1N,inactive
18,CC(=O)OC1CC(C)OC(C)O1 (stereo not given),inactive
19,CCCCOC(=O)COc1ccc(Cl)cc1Cl,inactive
20,C=CC(C)(O)CCCC(C)CCCC(C)CCCC(C)C (stereo not given),inactive
